Entries with a potency or affinity are not part of this list. Results filed as inconclusive are left out. A number with no mark means an inactive call. How the calls were made is not given here.

This test in a line: general cell-killing toxicity readout – plate reader, dry powder samples, cytotoxicity control for PAX8 inhibitor project, dose response (AID 743021). Conditions: cell line, non-specific cytotoxicity counter-screen; series mostly up to 35 µM; activity change, negative = cytotoxicity: at the top concentration.
`C[C@@H]1CCCCO[C@H](CN(C)C(=O)Nc2ccc(C(F)(F)F)cc2)[C@H](C)CN([C@@H](C)CO)C(=O)c2cc(NS(=O)(=O)c3ccc(Cl)cc3)ccc2O1`: the “activity change, negative = cytotoxicity” value was -19%.
The figure for `C[C@H](O)C#Cc1cnc2c(c1)C(=O)N([C@H](C)CO)C[C@H](C)[C@H](CN(C)Cc1ccc(-c3ccccc3)cc1)O2` is -2.74%; for `Cc1ccc(S(=O)(=O)N(C)C[C@@H]2Oc3cc(C#Cc4ccncc4)ccc3S(=O)(=O)N([C@@H](C)CO)C[C@H]2C)cc1` it is 9.14%.
The figure for `O=C(C[C@@H]1C[C@H]2c3cc(NC(=O)C4CCOCC4)ccc3O[C@H]2[C@H](CO)O1)NCc1ccc(Oc2ccccc2)cc1` is -12.5%.
The value for `C[C@@H]1CCCCO[C@@H](CN(C)Cc2ccc(C(F)(F)F)cc2)[C@H](C)CN([C@H](C)CO)C(=O)c2cc(NS(=O)(=O)c3ccc(Cl)cc3)ccc2O1` was -7.14%; that for `Cc1ccc(S(=O)(=O)N(C)C[C@H]2OCCCC[C@@H](C)Oc3ccc(NS(=O)(=O)c4ccc(F)cc4)cc3C(=O)N([C@@H](C)CO)C[C@H]2C)cc1` was -9.39% [at 30 µM].
Consider `C[C@@H]1CCCCO[C@H](CN(C)C(=O)Cc2ccccc2)[C@H](C)CN([C@@H](C)CO)C(=O)c2cc(NC(=O)Nc3ccc(C(F)(F)F)cc3)ccc2O1`, for which the “activity change, negative = cytotoxicity” value is 18.4% [at 16 µM].
For the compound `Cc1ccc(S(=O)(=O)Nc2ccc3c(c2)C(=O)N([C@H](C)CO)C[C@H](C)[C@H](CN(C)C(=O)c2ccccc2)OCCCC[C@H](C)O3)cc1`, the “activity change, negative = cytotoxicity” value was 15.3%.
As to `COc1ccc(S(=O)(=O)Nc2ccc3c(c2)CC(=O)N([C@H](C)CO)C[C@H](C)[C@@H](CN(C)Cc2ccc(-c4ccccc4)cc2)O3)cc1`, the “activity change, negative = cytotoxicity” value is -16.5%.
The figure for `C[C@@H]1CCCCO[C@H](CN(C)S(=O)(=O)c2ccc(Cl)cc2)[C@@H](C)CN([C@@H](C)CO)C(=O)c2cc(NC(=O)CCC(F)(F)F)ccc2O1` is -23.2%.
The figure for `Cc1ccc(S(=O)(=O)Nc2ccc3c(c2)C(=O)N([C@@H](C)CO)C[C@@H](C)[C@H](CN(C)Cc2ccc(Cl)c(Cl)c2)OCCCC[C@@H](C)O3)cc1` is -3.98%; for `CN1c2ccc(-c3ccc(C#N)cc3)cc2[C@@H]2[C@@H](CCN2C(=O)NC2CCCCC2)[C@@H]1CO` it is -6.16%; for `C[C@H]1CCCCO[C@H](CN(C)C(=O)Nc2ccc(C(F)(F)F)cc2)[C@@H](C)CN([C@@H](C)CO)C(=O)c2cc(NC(=O)c3ccncc3)ccc2O1` it is -21.6%.
Turning to `COc1ccccc1S(=O)(=O)N(C)C[C@@H]1Oc2cc(C#CCC3CCCC3)ccc2S(=O)(=O)N([C@@H](C)CO)C[C@@H]1C`, the “activity change, negative = cytotoxicity” value was -8.86%.
The value for `C[C@@H]1CN([C@H](C)CO)C(=O)c2cc(NC(=O)Nc3ccc(F)cc3)ccc2O[C@@H](C)CCCCO[C@H]1CN(C)C(=O)Nc1ccc(F)cc1` was 9.16%.
The value for `Cc1ccc(S(=O)(=O)N(C)C[C@H]2Oc3ccc(NC(=O)Nc4ccc(C(F)(F)F)cc4)cc3CC(=O)N([C@H](C)CO)C[C@@H]2C)cc1` was -15.9%; that for `CCCN(C)C[C@H]1OCCCC[C@@H](C)Oc2ccc(NC(=O)c3ccccc3)cc2C(=O)N([C@H](C)CO)C[C@H]1C` was 14.1%; that for `C[C@@H]1CN([C@H](C)CO)S(=O)(=O)c2ccc(C#Cc3ccncc3)cc2O[C@H]1CN(C)C(=O)Nc1ccc2c(c1)OCO2` was 1.04%.
For `C[C@@H]1CN([C@H](C)CO)C(=O)c2cc(NC(=O)Nc3ccc(C(F)(F)F)cc3)ccc2O[C@@H](C)CCCCO[C@H]1CN(C)Cc1ccc(Cl)c(Cl)c1`, the “activity change, negative = cytotoxicity” value was -10%.
For the compound `C[C@H](CO)N1C[C@H](C)[C@H](CN(C)C(=O)NC2CCCCC2)OCCCC[C@H](C)Oc2ccc(NC(=O)Nc3ccc(C(F)(F)F)cc3)cc2C1=O`, the “activity change, negative = cytotoxicity” value is -26.4%.
The value for `C[C@@H]1CN([C@H](C)CO)C(=O)Cc2cc(NC(=O)Nc3ccc(F)cc3)ccc2O[C@@H]1CN(C)Cc1ccc(Cl)c(Cl)c1` was -6.39%.
Consider `C[C@@H]1CN([C@@H](C)CO)C(=O)c2ccccc2-c2ccccc2CO[C@H]1CN(C)Cc1ccccc1C(F)(F)F`, for which the “activity change, negative = cytotoxicity” value is 5.93% [at 16 µM].
The value for `Cc1ccc(S(=O)(=O)Nc2ccc3c(c2)C(=O)N([C@@H](C)CO)C[C@H](C)[C@@H](CN(C)C(=O)Nc2ccc(C(F)(F)F)cc2)OCCCC[C@H](C)O3)cc1` was -28%; that for `Cc1ccc(S(=O)(=O)N(C)C[C@@H]2Oc3c(NC(=O)c4ccc(-c5nccs5)cc4)cccc3C(=O)N([C@@H](C)CO)C[C@@H]2C)cc1` was -18.6%.
The value for `C[C@@H]1CN([C@H](C)CO)C(=O)Cc2cc(NC(=O)Cc3ccccc3)ccc2O[C@@H]1CN(C)Cc1ccc(C(F)(F)F)cc1` was 4.24%.
The figure for `C[C@H](CO)N1C[C@H](C)[C@H](CN(C)Cc2ccc(Cl)c(Cl)c2)Oc2c(NS(=O)(=O)c3ccc(Cl)cc3)cccc2C1=O` is -21%; for `C[C@@H]1CN([C@H](C)CO)C(=O)c2cc(NC(=O)c3ccncc3)ccc2O[C@@H](C)CCCCO[C@H]1CN(C)Cc1ccc(C(F)(F)F)cc1` it is -30.1%.
Consider `C[C@@H]1CN([C@@H](C)CO)C(=O)c2cc(NS(=O)(=O)c3ccc(Cl)cc3)ccc2O[C@@H](C)CCCCO[C@H]1CN(C)Cc1ccc(C(F)(F)F)cc1`, for which the “activity change, negative = cytotoxicity” value is -1.25%.
The figure for `C[C@H]1CCCCO[C@@H](CN(C)C(=O)c2ccccc2)[C@@H](C)CN([C@@H](C)CO)C(=O)c2cc(NC(=O)Nc3ccc(C(F)(F)F)cc3)ccc2O1` is -10%.
The value for `C[C@@H]1CN([C@@H](C)CO)C(=O)c2cc(NS(=O)(=O)c3ccccc3)ccc2O[C@@H](C)CCCCO[C@@H]1CN(C)Cc1ccc(C(F)(F)F)cc1` was -26.8%.
The value for `C[C@@H]1CN([C@H](C)CO)C(=O)c2cc(NC(=O)Nc3ccccc3)ccc2O[C@@H](C)CCCCO[C@H]1CN(C)Cc1ccc(Cl)c(Cl)c1` was -20.5%; that for `C[C@@H]1CCCCO[C@@H](CN(C)Cc2ccc(Cl)c(Cl)c2)[C@H](C)CN([C@@H](C)CO)C(=O)c2cc(NC(=O)Cc3ccccc3)ccc2O1` was 4.92%; that for `C[C@H]1CCCCO[C@H](CN(C)S(=O)(=O)c2ccc(Cl)cc2)[C@@H](C)CN([C@@H](C)CO)C(=O)c2cc(NS(=O)(=O)c3ccc(Cl)cc3)ccc2O1` was -17.7%.
For the compound `C[C@@H]1CN([C@@H](C)CO)C(=O)c2cc(NC(=O)c3ccccc3)ccc2O[C@@H](C)CCCCO[C@H]1CN(C)Cc1ccc(C(F)(F)F)cc1`, the “activity change, negative = cytotoxicity” value was -20%.
The figure for `C[C@@H]1CCCCO[C@H](CN(C)C)[C@H](C)CN([C@H](C)CO)C(=O)c2cc(NC(=O)Nc3cccc4ccccc34)ccc2O1` is -15.7%.
The figure for `C[C@H](CO)N1C[C@H](C)[C@@H](CN(C)C(=O)NC2CCCCC2)Oc2cc(C#Cc3ccc(F)cc3)ccc2S1(=O)=O` is 24.1%; for `C[C@H]1CCCCO[C@@H](CN(C)C(=O)Nc2ccc(C(F)(F)F)cc2)[C@@H](C)CN([C@@H](C)CO)C(=O)c2cc(NS(=O)(=O)c3cn(C)cn3)ccc2O1` it is 8.39%.
The value for `COc1ccccc1-c1ccc2c(c1)O[C@H](CN(C)Cc1ccc3c(c1)OCO3)[C@H](C)CN([C@@H](C)CO)S2(=O)=O` was -1.25%; that for `C[C@@H]1CCCCO[C@H](CN(C)C(=O)NC2CCCCC2)[C@@H](C)CN([C@@H](C)CO)C(=O)c2cc(NC(=O)Nc3ccc(C(F)(F)F)cc3)ccc2O1` was -7.78%.
Turning to `C[C@@H]1CN([C@@H](C)CO)C(=O)Cc2cc(NS(=O)(=O)c3ccc(F)cc3)ccc2O[C@H]1CN(C)Cc1ccc(Oc2ccccc2)cc1`, the “activity change, negative = cytotoxicity” value is -22%.
